Measurements: PubChem BioAssay AID1159580 (chemical genetic matrix, 2015)
Several values for one entry are separate records, joined by “and”; a condition that tells them apart may be missing. Equal values may be shown once. Among all 5,500 compounds or so, about 2,000 (36%) were called active. Not shown: some 18% with an inconclusive outcome. Cut-off read from the data, not from the text of the source: active = normalized growth mostly below about 0.91 (no sharp cut-off); inconclusive = no clear call, values can overlap the other calls; inactive = mostly above about 0.92. The list shows a part of the results.

Test: chemical genetic growth profiling, strain panel (AID 1159580);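 note: tested at 20 µM; growth read once vehicle control cultures reached saturation at 30 °C; 1 = growth at the plate median or of vehicle wells; lower values mean less growth of the strain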
Settings: S. cerevisiae deletion strains, growth OD

Measured: normalized growth

CCCC(C)C1(CC)C(=O)N=C(S)NC1=O (stereo unspecified)
active: locus YCL029C, strain bik1, hits give low values 0.557 | locus YDL192W, strain arf1, hits give low values 0.0766 | locus YDR101C, strain arx1, hits give low values 0.371 | locus YDR318W, strain mcm21, hits give low values 0.0671 | locus YDR388W, hits give low values 0.0597 | locus YDR502C, strain sam2, hits give low values 0.0887 | locus YER110C, hits give low values 0.157 | locus YGL078C, strain dbp3, hits give low values 0.095 | locus YGL086W, strain mad1, hits give low values 0.0546 | locus YGR135W, strain pre9, hits give low values 0.0693 | locus YGR252W, strain gcn5, hits give low values 0.187 | locus YHR079C, strain IRE1 (second series), hits give low values 0.407 | locus YHR094C, strain hxt1, hits give low values 0.0939 | locus YHR200W, strain rpn10, hits give low values 0.0912 | locus YIL125W, strain kgd1, hits give low values 0.141 | locus YIR030C, strain dcg1, hits give low values 0.185 | locus YJL168C, strain set2, hits give low values 0.123
inactive: locus YAL013W, strain DEP1, hits give low values 1.01 | locus YAL021C, strain ccr4, hits give low values 0.993 | locus YAL026C, strain drs2, hits give low values 0.994 | locus YAL030W, strain snc1, hits give low values 0.983 | locus YBL061C, strain skt5, hits give low values 1.01 | locus YBR009C, strain hhf1, hits give low values 0.992 | locus YBR021W, strain FUR4, hits give low values 1.01 | locus YBR023C, strain chs3, hits give low values 0.989 | locus YBR171W, strain sec66, hits give low values 0.993 | locus YBR229C, strain ROT2, hits give low values 1.01 | locus YBR231C, strain swc5, hits give low values 1.01 | locus YBR279W, strain paf1, hits give low values 0.998 | locus YCL011C, strain gbp2, hits give low values 1.01 | locus YCL016C, strain dcc1, hits give low values 0.995 | locus YCL061C, strain MRC1, hits give low values 1 | locus YCL069W, strain vba3, hits give low values 1 | locus YCR088W, strain abp1, hits give low values 0.984 | locus YDL005C, strain med2, hits give low values 0.987 | locus YDL035C, strain GPR1, hits give low values 1.02 | locus YDL040C, strain nat1, hits give low values 0.993 | locus YDL074C, strain BRE1, hits give low values 1.06 | locus YDL101C, strain DUN1, hits give low values 1.01 | locus YDL134C, strain PPH21, hits give low values 1 | locus YDL185W, strain tfp1, hits give low values 1.01 | locus YDR001C, strain nth1, hits give low values 1 | locus YDR069C, strain doa4, hits give low values 0.996 | locus YDR137W, strain rgp1, hits give low values 0.908 | locus YDR150W, strain NUM1, hits give low values 1.02 | locus YDR159W, strain sac3, hits give low values 0.971 | locus YDR162C, strain NBP2, hits give low values 1.02 | locus YDR195W, strain ref2 0.979 | locus YDR297W, strain sur2, hits give low values 0.997 | locus YDR334W, strain swr1, hits give low values 0.998 | locus YDR335W, strain msn5, hits give low values 0.993 | locus YDR392W, strain spt3, hits give low values 0.977 | locus YEL003W, strain gim4, hits give low values 0.997 | locus YEL037C, strain rad23, hits give low values 1 | locus YEL061C, strain CIN8 (second series), hits give low values 0.997 | locus YEL061C, strain CIN8, hits give low values 1 | locus YER015W, strain faa2, hits give low values 0.998 | locus YER016W, strain bim1, hits give low values 1.01 | locus YER111C, strain swi4, hits give low values 1.01 | locus YER155C, strain BEM2 (second series), hits give low values 0.986 | locus YER155C, strain BEM2, hits give low values 1.01 | locus YER167W, strain BCK2, hits give low values 1.02 | locus YFR010W, strain ubp6, hits give low values 1.01 | locus YGL167C, strain pmr1, hits give low values 0.991 | locus YGL173C, strain kem1, hits give low values 0.99 | locus YGL227W, strain vid30, hits give low values 0.981 | locus YGL240W, strain doc1, hits give low values 0.982 | locus YGL248W, strain PDE1, hits give low values 1.01 | locus YGL253W, strain hxk2, hits give low values 1.01 | locus YGR078C, strain PAC10, hits give low values 1.03 | locus YGR229C, strain SMI1, hits give low values 1.01 | locus YHR013C, strain ard1, hits give low values 0.997 | locus YHR027C, strain rpn1, hits give low values 0.996 | locus YHR030C, strain SLT2, hits give low values 1.01 and 0.984 | locus YHR079C, strain IRE1, hits give low values 0.979 | locus YHR129C, strain ARP1, hits give low values 1.01 | locus YHR142W, strain chs7, hits give low values 0.986 | locus YIL066C, strain RNR3, hits give low values 1.03 | locus YIL073C, strain SPO22, hits give low values 1.11 | locus YJL092W, strain hpr5, hits give low values 0.991 | locus YJL095W, strain BCK1 (second series), hits give low values 0.995 | locus YJL095W, strain BCK1, hits give low values 1 and 0.991 | locus YJL115W, strain asf1, hits give low values 0.988 | locus YJL129C, strain trk1, hits give low values 0.962 | locus YJL134W, strain LCB3, hits give low values 1.01 | locus YJL154C, strain vps35, hits give low values 0.987 | locus YJL164C, strain tpk1, hits give low values 0.995 | locus YJL166W, strain qcr8, hits give low values 0.975 | locus YJL187C, strain SWE1 (second series), hits give low values 1 | locus YJR043C, strain POL32, hits give low values 1.02 | locus YJR066W, strain TOR1, hits give low values 0.945
